For part of these data: Potency and affinity values are given separately. Some of the results follow. Active and inactive are the calls of the source.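 How the source made its calls, unless noted: active means dose curve with midpoint inside tested range, moderate steepness, plateau gap beyond fit error, low compound glow and bead-link interference; inactive means the rest.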
Experiments:
[1] = target: Cell division control protein 42 homolog (Homo sapiens) (UniProt P60953); assay: activated mutant Cdc42 GTP-binding inhibitors, dose response, biochemical, multiplex bead flow cytometry, Bodipy-FL-GTP (AID 1333;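 active means fitted half-maximal concentration within the tested dose range, moderate curve steepness, a statistically real signal drop, and little compound fluorescence or tag-binding interference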)
[2] = target: Cell division control protein 42 homolog (Homo sapiens) (UniProt P60953); assay: wildtype Cdc42 GTP-binding inhibitors, dose response, biochemical, multiplex bead flow cytometry, Bodipy-FL-GTP (AID 1334;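 active means fitted half-maximal concentration within the tested range, moderate curve steepness, significant signal drop, and little compound fluorescence or bead-linkage interference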); conditions: bead-based flow cytometry, Bodipy-FL-GTP binding to GST-Cdc42; at 100 µM (top of the series)
[3] = test system: Ras-related protein Rab-7a (dog), GTP binding; assay: Rab7 GTP binding inhibitors, potency, dose response, biochemical, wildtype, multiplex bead flow cytometry (AID 1336; call rule not given here)
[4] = target: Ras-related C3 botulinum toxin substrate 1 (Homo sapiens) (UniProt P63000); assay: wildtype Rac1 GTP binding inhibitors, dose response, biochemical, multiplex bead flow cytometry (AID 1340); conditions: GST-Rac1 beads, Bodipy-FL-GTP binding; at 100 µM (top of the series)
[5] = target: GTPase HRas (Homo sapiens) (UniProt P01112); assay: activated Ras mutant GTP binding inhibitors, dose response, biochemical, multiplex bead flow cytometry (AID 1341;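 active means dose-response curve with midpoint inside the tested range, moderate steepness, significant amplitude and little compound fluorescence or bead-attachment interference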;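 further: GST-tagged constitutively activated Ras mutant immobilized on beads and multiplexed with other GTPases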)
[6] = target: Regulator of G-protein signaling 16 (Homo sapiens) (UniProt O15492); assay: modulators of RGS–Galpha-o binding, primary screen, biochemical, multiplexed beads, flow cytometry, RGS4/7/8/16/19 (AID 1504; call rule not given here;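 further: fluorescently labeled Galpha-o bound to GDP with aluminium fluoride binding biotinylated RGS beads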); conditions: multiplexed bead flow cytometry, measured here: RGS16 interaction, at 10 µM
[7] = target: Regulator of G-protein signaling 4 (Homo sapiens) + Guanine nucleotide-binding protein G(o) subunit alpha (Homo sapiens) (UniProt P49798+P09471); assay: as above; conditions: multiplexed bead flow cytometry, at 10 µM
[8] = target: Regulator of G-protein signaling 7 (Homo sapiens) (UniProt P49802); assay: as above; conditions: multiplexed bead flow cytometry, measured here: RGS7 interaction, at 10 µM
[9] = target: Regulator of G-protein signaling 8 (Homo sapiens) (UniProt P57771); assay: as above; conditions: multiplexed bead flow cytometry, measured here: RGS8 interaction, at 10 µM
[10] = disruption of biotin probe capture by avidin, counter-screen for RGS protein interaction modulators, biochemical, flow cytometry, bead-based (AID 1783;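 active means inhibition above 50%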;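 further: median green fluorescence of gated singlet beads compared with DMSO control wells; 0% = DMSO wells and 100% = complete loss of bead fluorescence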); conditions: streptavidin beads, fluorescein-biotin binding, at 10 µM, stronger effect = higher value
[11] = target: Guanine nucleotide-binding protein G(o) subunit alpha (Homo sapiens) (UniProt P09471); assay: RGS8-Galphao binding modulators, confirmation, biochemical, multiplexed bead flow cytometry, single concentration (AID 1836; in the data active means binding response below about 72% or above about 130%; inactive means in between;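 further: Galphao activated as GDP AlF4 complex before binding bead RGS8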); conditions: bead-based flow cytometry RGS8-Galphao binding, fluorescence; at 10 µM; actives lie on both sides
[12] = target: Guanine nucleotide-binding protein G(o) subunit alpha (Homo sapiens) (UniProt P09471); assay: RGS7-Galphao binding modulators, confirmation, biochemical, multiplexed bead flow cytometry, single concentration (AID 1837; in the data active means response below about 75% or above about 130%; inactive means in between;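 further: fluorescent Galphao activated with GDP and aluminum fluoride binding bead-coupled RGS7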); conditions: bead-based flow cytometry RGS7-Galphao binding; at 10 µM; actives lie on both sides
[13] = target: Regulator of G-protein signaling 16 (Homo sapiens) + Guanine nucleotide-binding protein G(o) subunit alpha (Homo sapiens) (UniProt O15492+P09471); assay: modulators of RGS16-Galphao protein binding, confirmation, biochemical, single concentration, multiplexed bead flow cytometry (AID 1838; in the data active means response below about 74% or above about 130%; inactive means in between;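 further: Galphao activated as the GDP aluminium fluoride complex binding bead-coupled RGS16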); conditions: bead-based flow cytometry, at 10 µM, actives lie on both sides
[14] = target: Guanine nucleotide-binding protein G(o) subunit alpha (Homo sapiens) (UniProt P09471); assay: modulators of RGS4-Galphao protein binding, confirmation, biochemical, single concentration, multiplexed bead flow cytometry (AID 1840; in the data active means binding response below about 74% or above about 130%; inactive means in between); conditions: at 10 µM, actives lie on both sides
[15] = target: Guanine nucleotide-binding protein G(o) subunit alpha (Homo sapiens) + Regulator of G-protein signaling 19 (Homo sapiens) (UniProt P09471+P49795); assay: regulators of RGS19-Galphao binding, confirmation, biochemical, single point, multiplexed bead flow cytometry (AID 1841; in the data active means response below about 50% or above about 160%; inactive means in between;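 further: 100% = no compound control and 0% = blank background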); conditions: bead-based flow cytometry RGS19-Galphao binding; at 10 µM; actives lie on both sides
[16] = RPL19A-GFP modulators, yeast TOR pathway, confirmation, cell-based, S. cerevisiae, flow cytometry, cherry picks, mother/daughter gates (AID 2270;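 active means GFP response below 50% of the DMSO control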); conditions: S. cerevisiae RPL19A-GFP strain, 3 h, at 10 µM, stronger effect = lower value, 100 = same GFP as DMSO wells
[17] = LAP4-GFP expression modulators in yeast, confirmation, cell-based, cherry picks, flow cytometry, mother/daughter gates (AID 2271;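 active means GFP response above 150% of the DMSO control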;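 further: ratio of sample to DMSO plate mean so 100% equals DMSO level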); conditions: S. cerevisiae LAP4-GFP strain, 3 h, at 10 µM, stronger effect = higher value
[18] = modulators of MEP2-GFP levels in yeast, confirmation, S. cerevisiae, flow cytometry GFP, cherry picks (AID 2272;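 active means GFP response above 150% of the DMSO control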;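 further: ratio of well signal to plate DMSO mean so 100% equals DMSO level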); conditions: S. cerevisiae MEP2-GFP strain, 3 h, at 10 µM, stronger effect = higher value
[19] = AGP1-GFP expression modulators, hit retest, confirmation, cell-based, flow cytometry, S. cerevisiae, cherry picks (AID 2273;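 active means GFP response above 150% of the DMSO level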;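 further: median GFP channel fluorescence over the whole cell population gate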); conditions: S. cerevisiae AGP1-GFP strain, 3 h, at 10 µM
[20] = modulators of CIT2-GFP expression in yeast, confirmation, S. cerevisiae, GFP fusion, cherry picks, mother/daughter gates (AID 2274;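 active means GFP response above 150% of the DMSO level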); conditions: S. cerevisiae CIT2-GFP strain, flow cytometry, 3 h, at 10 µM, stronger effect = higher value
[21] = measured here: daughter cell gate
[22] = measured here: mother cell gate
[23] = measured here: daughter cell gate response
[24] = measured here: mother cell gate response

Cell division control protein 42 homolog (Homo sapiens), sequence (P60953 whole entry, looked up): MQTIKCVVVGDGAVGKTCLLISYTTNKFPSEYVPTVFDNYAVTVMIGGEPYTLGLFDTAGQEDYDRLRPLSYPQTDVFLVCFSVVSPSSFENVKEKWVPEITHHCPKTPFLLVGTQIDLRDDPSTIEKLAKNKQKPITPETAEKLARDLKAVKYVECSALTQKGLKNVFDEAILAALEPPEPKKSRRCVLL
Guanine nucleotide-binding protein G(o) subunit alpha (Homo sapiens), sequence (P09471 whole entry, looked up): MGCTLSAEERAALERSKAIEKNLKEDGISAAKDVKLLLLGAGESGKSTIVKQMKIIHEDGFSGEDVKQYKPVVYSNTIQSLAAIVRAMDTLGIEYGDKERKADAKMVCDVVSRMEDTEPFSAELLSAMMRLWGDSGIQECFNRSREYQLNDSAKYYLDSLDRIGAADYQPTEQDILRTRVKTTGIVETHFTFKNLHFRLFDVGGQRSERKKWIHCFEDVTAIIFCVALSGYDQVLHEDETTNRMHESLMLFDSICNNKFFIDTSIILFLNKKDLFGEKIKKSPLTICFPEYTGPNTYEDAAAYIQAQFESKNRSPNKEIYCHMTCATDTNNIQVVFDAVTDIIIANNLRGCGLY
Regulator of G-protein signaling 16 (Homo sapiens) + Guanine nucleotide-binding protein G(o) subunit alpha (Homo sapiens), sequence (O15492 whole entry, looked up): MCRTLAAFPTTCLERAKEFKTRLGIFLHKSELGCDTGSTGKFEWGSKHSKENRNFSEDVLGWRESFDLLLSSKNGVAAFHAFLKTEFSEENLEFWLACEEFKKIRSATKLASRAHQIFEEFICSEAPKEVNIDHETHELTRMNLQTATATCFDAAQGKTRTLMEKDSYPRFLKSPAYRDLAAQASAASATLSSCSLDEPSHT
Regulator of G-protein signaling 16 (Homo sapiens) + Guanine nucleotide-binding protein G(o) subunit alpha (Homo sapiens), sequence (P09471 whole entry, looked up): as the sequence (P09471 whole entry, looked up) above
Guanine nucleotide-binding protein G(o) subunit alpha (Homo sapiens) + Regulator of G-protein signaling 19 (Homo sapiens), sequence (P09471 whole entry, looked up): as above
Guanine nucleotide-binding protein G(o) subunit alpha (Homo sapiens) + Regulator of G-protein signaling 19 (Homo sapiens), sequence (P49795 whole entry, looked up): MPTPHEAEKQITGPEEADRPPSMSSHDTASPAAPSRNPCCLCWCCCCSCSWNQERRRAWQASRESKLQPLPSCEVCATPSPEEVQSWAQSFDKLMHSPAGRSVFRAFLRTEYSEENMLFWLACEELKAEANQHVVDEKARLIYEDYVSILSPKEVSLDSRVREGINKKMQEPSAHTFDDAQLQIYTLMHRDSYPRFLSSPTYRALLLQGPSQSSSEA
Regulator of G-protein signaling 4 (Homo sapiens) + Guanine nucleotide-binding protein G(o) subunit alpha (Homo sapiens), sequence (P09471 whole entry, looked up): as the sequence (P09471 whole entry, looked up) above
Regulator of G-protein signaling 4 (Homo sapiens) + Guanine nucleotide-binding protein G(o) subunit alpha (Homo sapiens), sequence (P49798 whole entry, looked up): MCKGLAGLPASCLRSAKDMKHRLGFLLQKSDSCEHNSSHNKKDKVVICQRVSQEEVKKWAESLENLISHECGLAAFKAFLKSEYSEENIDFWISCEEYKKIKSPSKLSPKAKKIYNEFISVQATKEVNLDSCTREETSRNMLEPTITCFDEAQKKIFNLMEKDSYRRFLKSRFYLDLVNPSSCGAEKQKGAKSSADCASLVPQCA

SMILES: O=C(O)c1cn(Cc2ccccc2Cl)c2ccccc12
- outcome [1]: inactive
- fluorescence, percent of control (lower = inhibition) [2]: 64.9%
- outcome [3]: inactive
- GTP binding signal, raw median fluorescence (lower = inhibition) (MCF (arbitrary fluorescence units)) [4]: 34.1
- outcome [5]: inactive

SMILES: O=C1NC(=S)N(Cc2ccco2)C(=O)/C1=C\c1cccs1
- outcome [1]: inactive
- fluorescence, percent of control (lower = inhibition) [2]: 54.7%
- outcome [3]: inactive
- GTP binding signal, raw median fluorescence (lower = inhibition) (MCF (arbitrary fluorescence units)) [4]: 167
- outcome [5]: inactive

SMILES: Cc1ccc(-n2c(O)c(/C=N/c3ncc(Br)cc3Br)c(=O)[nH]c2=O)cc1
- outcome [1]: inactive
- fluorescence, percent of control (lower = inhibition) [2]: 49.1%
- outcome [3]: inactive
- GTP binding signal, raw median fluorescence (lower = inhibition) (MCF (arbitrary fluorescence units)) [4]: 59.9
- outcome [5]: inactive

SMILES: Cc1ccccc1OCCCn1cc(C(=O)O)c2ccccc21
- outcome [1]: inactive
- fluorescence, percent of control (lower = inhibition) [2]: 68.3%
- outcome [3]: inactive
- GTP binding signal, raw median fluorescence (lower = inhibition) (MCF (arbitrary fluorescence units)) [4]: 37.8
- outcome [5]: inactive

SMILES: COCCCn1c(N)c(C(=O)Nc2sc3c(c2C(=O)OC)CCCC3)c2nc3ccccc3nc21
- outcome [1]: inactive
- fluorescence, percent of control (lower = inhibition) [2]: 85.2%
- outcome [3]: inactive
- GTP binding signal, raw median fluorescence (lower = inhibition) (MCF (arbitrary fluorescence units)) [4]: 139
- outcome [5]: inactive

SMILES: Cc1ccc(C)c(OCCCn2cc(C(=O)O)c3ccccc32)c1
- outcome [1]: inactive
- fluorescence, percent of control (lower = inhibition) [2]: 61.7%
- outcome [3]: inactive
- GTP binding signal, raw median fluorescence (lower = inhibition) (MCF (arbitrary fluorescence units)) [4]: 36.2
- outcome [5]: inactive

SMILES: CCN(CC)c1ccc(/C=N/c2sc3c(c2C#N)C2CCN3CC2)c(O)c1
- outcome [1]: inactive
- fluorescence, percent of control (lower = inhibition) [2]: 91.1%
- outcome [3]: inactive
- GTP binding signal, raw median fluorescence (lower = inhibition) (MCF (arbitrary fluorescence units)) [4]: 248
- outcome [5]: inactive

SMILES: Cc1nn(Cc2ccccc2)c(Cl)c1C(=O)O
- fluorescence, percent of control (lower = inhibition) [2]: 45.4%
- GTP binding signal, raw median fluorescence (lower = inhibition) (MCF (arbitrary fluorescence units)) [4]: 270
- outcome [5]: inactive

SMILES: CCn1nc(/C=C/c2ccccc2)nc2c(=O)n(C)c(=O)nc1-2
- outcome [3]: inactive
- GTP binding signal, raw median fluorescence (lower = inhibition) (MCF (arbitrary fluorescence units)) [4]: 195
- outcome [5]: inactive

SMILES: CCCCN1C(=O)/C(=C\c2ccco2)C(=O)N(CCc2ccccc2)C1=O
- outcome [1]: inactive
- fluorescence, percent of control (lower = inhibition) [2]: 77.8%
- outcome [3]: inactive
- GTP binding signal, raw median fluorescence (lower = inhibition) (MCF (arbitrary fluorescence units)) [4]: 129
- outcome [5]: inactive

SMILES: O=C(O)c1cn(Cc2ccc(Cl)cc2)c2ccccc12
- outcome [1]: inactive
- fluorescence, percent of control (lower = inhibition) [2]: 76.5%
- outcome [3]: inactive
- GTP binding signal, raw median fluorescence (lower = inhibition) (MCF (arbitrary fluorescence units)) [4]: 77.6
- outcome [5]: inactive

SMILES: CC(Oc1ccc(-c2ccccc2)cc1)C(=O)O (stereo not given)
- outcome [1]: inactive
- fluorescence, percent of control (lower = inhibition) [2]: 126%
- outcome [3]: inactive
- GTP binding signal, raw median fluorescence (lower = inhibition) (MCF (arbitrary fluorescence units)) [4]: 213
- outcome [5]: inactive

SMILES: Cc1cc(OCCCn2cc(C(=O)O)c3ccccc32)ccc1Cl
- outcome [1]: inactive
- fluorescence, percent of control (lower = inhibition) [2]: 58.1%
- outcome [3]: inactive
- GTP binding signal, raw median fluorescence (lower = inhibition) (MCF (arbitrary fluorescence units)) [4]: 28.5
- outcome [5]: inactive

SMILES: CN1C(=O)N(C)C(=O)C2(Cc3c(ccc4ccccc34)N(C)C2)C1=O
- outcome [1]: inactive
- fluorescence, percent of control (lower = inhibition) [2]: 34.8%
- outcome [3]: inactive
- GTP binding signal, raw median fluorescence (lower = inhibition) (MCF (arbitrary fluorescence units)) [4]: 230
- outcome [5]: inactive

SMILES: CCOC(=O)c1c(NC(=O)c2c(N)n(CCCOC)c3nc4ccccc4nc23)sc2c1CCCC2
- outcome [1]: inactive
- fluorescence, percent of control (lower = inhibition) [2]: 77.3%
- outcome [3]: inactive
- GTP binding signal, raw median fluorescence (lower = inhibition) (MCF (arbitrary fluorescence units)) [4]: 151
- outcome [5]: inactive

SMILES: O=c1[nH]c(=S)[nH]c(O)c1N=Nc1cc2c(cc1[N+](=O)[O-])OCO2
- outcome [1]: inactive
- fluorescence, percent of control (lower = inhibition) [2]: 24.3%
- outcome [3]: inactive
- GTP binding signal, raw median fluorescence (lower = inhibition) (MCF (arbitrary fluorescence units)) [4]: 211
- outcome [5]: inactive

SMILES: Cc1ccc(C)c(OCCn2cc(C(=O)O)c3ccccc32)c1
- outcome [1]: inactive

SMILES: CC(C)N(CC#CCC1(O)c2ccccc2-c2ccccc21)C(C)C
- RGS16–Galpha-o binding response [6]: 180%
- RGS4–Galpha-o binding response [7]: 106% (active)
- RGS7–Galpha-o binding response [8]: 107%
- RGS8–Galpha-o binding response [9]: 122%
- inhibition [10]: 0.7% (inactive)
- binding response (% of control) [11]: 98.5% (inactive)
- response (percent of control binding) [12]: 99.5% (inactive)
- response (% of control binding) [13]: 101% (inactive)
- binding response (% of control) [14]: 99.5% (inactive)
- response (percent of control binding) [15]: 110% (inactive)

SMILES: Nc1ccc(C(=O)N/N=C2/CN3CCC2CC3)cc1
- inhibition [10]: -1.4% (inactive)
- binding response (% of control) [11]: 102% (inactive)
- response (percent of control binding) [12]: 98.3% (inactive)
- response (% of control binding) [13]: 99.4% (inactive)
- binding response (% of control) [14]: 100% (inactive)
- response (percent of control binding) [15]: 92.4% (inactive)

SMILES: CN(C)c1ccc(/C=C/C=C2/C(=O)NC(=O)N(c3ccccc3)C2=O)cc1
- outcome [1]: inactive
- fluorescence, percent of control (lower = inhibition) [2]: 23.6%
- outcome [3]: inactive
- GTP binding signal, raw median fluorescence (lower = inhibition) (MCF (arbitrary fluorescence units)) [4]: 155
- outcome [5]: inactive

SMILES: C[C@]12CC[C@@H](O)C[C@@H]1CC[C@@H]1[C@@H]2CC[C@]2(C)[C@@H](O)CC[C@@H]12
- GFP response vs DMSO [16]: 92.2% (inactive)
- GFP response vs DMSO [16, 21]: 87.3%
- GFP response vs DMSO [16, 22]: 94.1%
- GFP response relative to DMSO [17]: 112% (inactive)
- GFP response relative to DMSO [17, 23]: 107%
- GFP response relative to DMSO [17, 24]: 119%
- GFP response vs DMSO [18]: 89.9% (inactive)
- GFP response, % of DMSO [19]: 90% (inactive)
- GFP response, % of DMSO [20]: 85.5% (inactive)
- GFP response, % of DMSO [20, 21]: 86.2%
- GFP response, % of DMSO [20, 22]: 87.8%

SMILES: C[C@]12CCC(=O)C=C1CC[C@@H]1[C@@H]2CC[C@]2(C)C(=O)CC[C@@H]12
- GFP response vs DMSO [16]: 96.8% (inactive)
- GFP response vs DMSO [16, 21]: 95.1%
- GFP response vs DMSO [16, 22]: 97.7%
- GFP response relative to DMSO [17]: 102% (inactive)
- GFP response relative to DMSO [17, 23]: 102%
- GFP response relative to DMSO [17, 24]: 101%
- GFP response vs DMSO [18]: 94.1% (inactive)
- GFP response, % of DMSO [19]: 91.2% (inactive)
- GFP response, % of DMSO [20]: 98.3% (inactive)
- GFP response, % of DMSO [20, 21]: 97.2%
- GFP response, % of DMSO [20, 22]: 99.7%
